In the supplement of paper PMC9694430:

Experiments:
Assay in all cases: thermal shift delta Tm vs DMSO control; higher = stronger stabilization (binding)
Details in all cases: 12.5 µM; protein concentration 2 µM
[1] = test system: LOC_OS01G57100-cb003
Summary of the method: (§1)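 Purified, E. coli-expressed rice kinase domain constructs were tested by differential scanning fluorimetry in 96-well plates: 19.5 μl of 2 μM kinase in 100 mM potassium phosphate pH 7.5, 150 mM NaCl, 10% glycerol, 5 × SYPRO Orange, plus compound in DMSO. Fluorescence was read from 25°C to 95°C at 0.05°C/s. Melting temperatures came from Boltzmann fits, and the shift is the triplicate mean relative to protein with DMSO alone.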

[2] = test system: LOC_OS01G60330-cb001
Summary of the method: as §1

[3] = test system: LOC_OS01G60700-cb002
Summary of the method: as §1

[4] = test system: LOC_OS01G63280-cb003
Summary of the method: as §1

[5] = test system: LOC_OS01G67340-cb003
Summary of the method: as §1

[6] = test system: LOC_OS01G70970-cb002
Summary of the method: as §1

[7] = test system: LOC_OS02G07810-cb001
Summary of the method: as §1

[8] = test system: LOC_OS02G08530-cb003
Summary of the method: as §1

[9] = test system: LOC_OS02G14120-cb001
Summary of the method: as §1

[10] = test system: LOC_OS02G17970-cb001
Summary of the method: as §1

Structure (SMILES) | thermal shift delta Tm [1] [°C] | thermal shift delta Tm [2] [°C] | thermal shift delta Tm [3] [°C] | thermal shift delta Tm [4] [°C] | thermal shift delta Tm [5] [°C] | thermal shift delta Tm [6] [°C] | thermal shift delta Tm [7] [°C] | thermal shift delta Tm [8] [°C] | thermal shift delta Tm [9] [°C] | thermal shift delta Tm [10] [°C]
CN1c2ccccc2C(=O)Nc2cnc(Nc3ccc(N4CCC(O)CC4)cc3)nc21 | 0.2 | 1.06 | 0.97 | 2.56 | 1.01 | 2.61 | 0.39 | 0.74 | 11.1 | 0.53
COc1cc2nccc(Oc3ccc(NC(=O)C4(C(=O)Nc5ccc(F)cc5)CC4)cc3)c2cc1OC [Cabozantinib malate (XL184)] | 1.34 | 0.89 | 1.35 | 0.47 | 0.53 | 0.57 | 1.09 | 1.12 | 0.46 | 0.98
C[C@@H](N)[C@H]1CC[C@H](C(=O)Nc2ccncc2)CC1 | 0.49 | 1.12 | 1.12 | 0.48 | 0.04 | 0.52 | 0.9 | 0.85 | 0.71 | 0.32
CN(c1ccccc1CNc1nc(Nc2ccc3c(c2)CC(=O)N3)ncc1C(F)(F)F)S(C)(=O)=O | 2.5 | 2.26 | 1.26 | 6.35 | 3.07 | 9.4 | 1.12 | 2.68 | 8.26 | 0.68
C=CC(=O)N[C@H]1CCOC[C@H]1Nc1ncc2cc(-c3c(Cl)c(OC)cc(OC)c3Cl)ccc2n1 | 2.49 | -0.43 | -0.29 | -0.43 | -0.17 | -0.04 | -1.01 | 0.62 | 0.55 | -0.41
COc1cc(Nc2ncc(F)c(Nc3ccc4c(n3)N(COP(=O)(O)O)C(=O)C(C)(C)O4)n2)cc(OC)c1OC [R788 (Fostamatinib) Disodium] | 1.79 | 1.17 | 1.17 | 1.12 | 0.57 | 1.43 | 0.47 | 0.82 | 5.05 | 1.55
Cc1cnc(Nc2ccc(OCCN3CCCC3)cc2)nc1Nc1cccc(S(=O)(=O)NC(C)(C)C)c1 | 2.1 | 1.83 | 0.56 | 0.21 | 0.84 | 2.94 | 0.5 | 2.64 | 7.4 | 0.44
CN1CCN(c2nc(C3=C(c4c[nH]c5ccccc45)C(=O)NC3=O)c3ccccc3n2)CC1 [Sotrastaurin] | 2.03 | 0.97 | 0.76 | 0.55 | 0.35 | 0.69 | 0.94 | 1.16 | 1.17 | 0.29
CN1CCN(c2ccc(-c3ccncc3-c3cc(F)c(O)c(F)c3)cc2)CC1 | 0.87 | 1.02 | 0.66 | 0.31 | 0.24 | 0.16 | 0.06 | 0.29 | 1.22 | 0.89
CN(C)C/C=C/C(=O)Nc1cc2c(Nc3ccc(F)c(Cl)c3)ncnc2cc1O[C@H]1CCOC1 [Afatinib (BIBW2992)] | 0.75 | 0.2 | 1 | -0.22 | -0.42 | 0.44 | 0.56 | 0.76 | 2.04 | -0.15
O=c1cc(N2CCOCC2)oc2c(-c3cccc4c3sc3ccccc34)cccc12 | 0.74 | 0.23 | -0.43 | -0.77 | -0.51 | -0.71 | -0.42 | 0.52 | 0.46 | 0.12
CCNC(=O)Nc1ccc(-c2nc(N3CCOC[C@@H]3C)c3c(n2)C(C)(C)S(=O)(=O)C3)cc1 | 2.26 | 0.52 | -0.02 | 0.04 | 0.5 | 0.57 | -0.58 | 0.6 | 1.4 | -0.21
COc1ccc(COc2ccc(Cc3cnc(N)nc3N)cc2OC)cc1 | -0.05 | 0.76 | 1.06 | 0.32 | 0.31 | 0.08 | 0.34 | -0.15 | 1.94 | 1.56
COc1cc2ncnc(Oc3cccc(NC(=O)Nc4cc(C(C)(C)C(F)(F)F)on4)c3)c2cc1OC | 1.91 | 0.64 | 0.86 | 1.66 | 0.78 | 0.38 | 0.77 | 1.04 | 1.43 | 0.45
Cc1cc(C(C)Nc2ccccc2)c2nc(N3CCOCC3)cc(=O)n2c1 (stereo not given) | 0.23 | 1.22 | 0.52 | -0.26 | -0.69 | 0.34 | 0.27 | 0.37 | 0 | 0.24
Cn1c2ccccc2c2c3c(c4c5ccccc5n(CCC#N)c4c21)CNC3=O | 2.09 | 2.57 | -1.36 | 1.14 | 4.81 | 3.29 | 2.07 | 5.99 | 9.45 | 3.31
Nc1ncnc2n[nH]c(Nc3ccc(F)cc3)c12 | 1 | 1.15 | 0.86 | 3.22 | 0.86 | 0.93 | 0.46 | 1.06 | 3.5 | 0.76
